Source: the supplement of paper PMC10849652
Targets with a hit are over-represented here; the source holds about 7,900 in all. About 0.6% of all pairs of compound and target were hits. A number with no mark means an inactive call.

What was measured:
Test in all cases: log2 fold change, soluble protein after heating vs DMSO (PISA); higher = thermal stabilisation; K562 cells, 10 uM, 30 min; active = over 0.2 and 3.5 SD of the protein, either way, in both replicates (recomputed)
erlotinib = compound: C#Cc1cccc(Nc2ncnc3cc(OCCOC)c(OCCOC)cc23)c1 [erlotinib]
How it was run: (§1)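 Soluble protein was defined as the supernatant after 21,000xg for 90 min. It came from K562 cells at 2×10^6 cells/mL given 10 μM compound for 30 min, heated in aliquots for 3 min across 48°C-58°C, pooled, and extracted in PBS with 0.5% NP-40 at 4°C, and was quantified by TMTpro 16plex LC-MS/MS with equalised channel sums. Thermal stability against control samples, from duplicates, is reported as log2 fold change.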

[1] = compound: C/C(=N\NC(=O)C1=CC(=CC=C1)S(=O)(=O)N2CCOCC2)/C3=C(C=CC(=C3)Cl)O
How it was run: as §1

[2] = compound: C1=CC(=C(C=C1Cl)C2=NC3=NC=CN=C3C(=N2)NC4=CC=NC=C4)F
How it was run: as §1

[3] = compound: C1=CC(=CC=C1C2=NC3=C(N2)C=C(C=C3)C(=O)N)OC4=CC=C(C=C4)Cl
How it was run: as §1

[4] = compound: C1=CC2=C(C=CC(=C2)/C=C\3/C(=O)NC(=NCC4=CC=CS4)S3)N=C1
How it was run: as §1

[5] = compound: C1=CC2=NC=CN=C2C=C1/C=C/3\C(=O)NC(=O)S3
How it was run: as §1

[6] = compound: C1=CC=C(C=C1)C2=NC(=C(N2)C3=CC=NC=C3)C4=CC(=C(C=C4)Cl)O
How it was run: as §1

[7] = compound: C1=CC=C2C(=C1)C3=NNC4=CC=CC(=C43)C2=O
How it was run: as §1

[8] = compound: C1CCN(C1)C(=O)NC2=CC=CC(=C2)NC3=NC=C(C(=N3)NCCC4=CN=CN4)Br
How it was run: as §1

[9] = compound: C1CN(CCC1(CC2=CC=C(C=C2)Cl)N)C3=NC=NC4=C3C=CN4
How it was run: as §1

IRAK-1-4 Inhibitor I = compound: C1COCCN1CCN2C3=CC=CC=C3N=C2NC(=O)C4=CC(=CC=C4)[N+](=O)[O-] [IRAK-1-4 Inhibitor I]
How it was run: as §1

ibrutinib = compound: C=CC(=O)N1CCC[C@@H](n2nc(-c3ccc(Oc4ccccc4)cc3)c3c(N)ncnc32)C1 [ibrutinib]
How it was run: as §1

[10] = compound: CC(=O)c1cnc2ccc(-c3cc(Cl)c(O)c(Cl)c3)nc2c1N[C@H]1CC[C@H](CN(C)C)CC1
How it was run: as §1

ralimetinib = compound: CC(C)(C)Cn1c(N)nc2ccc(-c3[nH]c(C(C)(C)C)nc3-c3ccc(F)cc3)nc21 [ralimetinib]
How it was run: as §1

[11] = compound: CC(C)(O)CC(=O)NCCn1ccc2ncnc(Nc3ccc(Oc4cccc(C(F)(F)F)c4)c(Cl)c3)c21
How it was run: as §1

[12] = compound: CC(C)C1=C2N=C(C=C(N2N=C1)NCC3=CC=CC=C3)NCCCCCCN
How it was run: as §1

[13] = compound: CC(C)C[C@@H](C=O)NC(=O)[C@H](CC(C)C)NC(=O)[C@H](CC(C)C)NC(=O)OCc1ccccc1
How it was run: as §1

pinometostat = compound: CC(C)N(C[C@H]1O[C@@H](n2cnc3c(N)ncnc32)[C@H](O)[C@@H]1O)[C@H]1C[C@@H](CCc2nc3cc(C(C)(C)C)ccc3[nH]2)C1 [pinometostat]
How it was run: as §1

[14] = compound: CC1=C(C(CC(=O)N1)C2=CC=C(C=C2)C(F)(F)F)C(=O)NC3=C(C=C4C(=C3)C=NN4)F
How it was run: as §1

[15] = compound: CC1=C(C2=C(C=C1)C(=O)C3=CC=CC=C3N2CCCN)C
How it was run: as §1

Sequence of UniProt P04066 (P04066 whole entry, looked up): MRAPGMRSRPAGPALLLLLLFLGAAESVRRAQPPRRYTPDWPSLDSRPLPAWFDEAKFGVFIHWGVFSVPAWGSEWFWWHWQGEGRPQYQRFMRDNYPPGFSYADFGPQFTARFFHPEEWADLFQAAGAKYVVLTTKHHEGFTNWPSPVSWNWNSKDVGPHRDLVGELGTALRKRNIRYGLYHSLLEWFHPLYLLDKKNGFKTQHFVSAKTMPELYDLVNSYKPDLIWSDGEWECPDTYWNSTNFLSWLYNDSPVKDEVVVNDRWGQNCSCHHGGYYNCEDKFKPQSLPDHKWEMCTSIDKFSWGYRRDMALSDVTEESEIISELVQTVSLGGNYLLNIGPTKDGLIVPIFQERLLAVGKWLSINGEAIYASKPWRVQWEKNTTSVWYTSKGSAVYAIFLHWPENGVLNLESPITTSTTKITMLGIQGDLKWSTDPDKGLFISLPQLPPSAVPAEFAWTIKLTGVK
Sequence of UniProt Q16774 (Q16774 whole entry, looked up): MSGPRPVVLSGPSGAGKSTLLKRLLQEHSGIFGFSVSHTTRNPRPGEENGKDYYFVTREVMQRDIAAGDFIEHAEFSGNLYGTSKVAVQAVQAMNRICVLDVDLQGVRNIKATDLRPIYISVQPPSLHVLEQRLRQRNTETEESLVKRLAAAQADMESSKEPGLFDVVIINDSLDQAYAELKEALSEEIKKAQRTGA
Sequence of UniProt Q9Y3I1 (Q9Y3I1 whole entry, looked up): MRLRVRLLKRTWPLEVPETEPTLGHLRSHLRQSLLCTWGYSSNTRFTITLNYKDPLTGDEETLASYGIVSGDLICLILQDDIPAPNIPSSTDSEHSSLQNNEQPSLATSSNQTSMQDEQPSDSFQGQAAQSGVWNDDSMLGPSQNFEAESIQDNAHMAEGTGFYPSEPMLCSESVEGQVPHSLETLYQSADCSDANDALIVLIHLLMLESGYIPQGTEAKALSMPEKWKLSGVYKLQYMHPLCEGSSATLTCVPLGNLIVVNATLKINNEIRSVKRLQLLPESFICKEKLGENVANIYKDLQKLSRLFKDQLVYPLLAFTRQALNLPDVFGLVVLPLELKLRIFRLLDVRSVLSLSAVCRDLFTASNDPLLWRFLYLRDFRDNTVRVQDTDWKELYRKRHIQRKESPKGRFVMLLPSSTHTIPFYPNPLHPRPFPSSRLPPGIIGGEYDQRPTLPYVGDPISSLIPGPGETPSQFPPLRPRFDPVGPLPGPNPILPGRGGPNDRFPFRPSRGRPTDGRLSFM
Sequence of UniProt Q9BTY2 (Q9BTY2 whole entry, looked up): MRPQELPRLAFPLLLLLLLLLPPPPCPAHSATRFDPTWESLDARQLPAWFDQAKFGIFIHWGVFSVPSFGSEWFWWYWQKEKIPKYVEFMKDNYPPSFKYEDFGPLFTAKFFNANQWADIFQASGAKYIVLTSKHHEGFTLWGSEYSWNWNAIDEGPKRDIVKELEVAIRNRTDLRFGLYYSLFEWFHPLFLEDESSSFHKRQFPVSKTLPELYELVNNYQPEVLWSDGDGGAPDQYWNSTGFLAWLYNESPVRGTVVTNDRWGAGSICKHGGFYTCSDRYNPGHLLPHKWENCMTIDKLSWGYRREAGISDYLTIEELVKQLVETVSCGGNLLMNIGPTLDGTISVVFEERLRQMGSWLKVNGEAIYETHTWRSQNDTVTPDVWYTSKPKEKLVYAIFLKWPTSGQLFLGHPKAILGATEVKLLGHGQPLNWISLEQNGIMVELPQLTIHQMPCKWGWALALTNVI
Sequence of UniProt Q96I24 (Q96I24 whole entry, looked up): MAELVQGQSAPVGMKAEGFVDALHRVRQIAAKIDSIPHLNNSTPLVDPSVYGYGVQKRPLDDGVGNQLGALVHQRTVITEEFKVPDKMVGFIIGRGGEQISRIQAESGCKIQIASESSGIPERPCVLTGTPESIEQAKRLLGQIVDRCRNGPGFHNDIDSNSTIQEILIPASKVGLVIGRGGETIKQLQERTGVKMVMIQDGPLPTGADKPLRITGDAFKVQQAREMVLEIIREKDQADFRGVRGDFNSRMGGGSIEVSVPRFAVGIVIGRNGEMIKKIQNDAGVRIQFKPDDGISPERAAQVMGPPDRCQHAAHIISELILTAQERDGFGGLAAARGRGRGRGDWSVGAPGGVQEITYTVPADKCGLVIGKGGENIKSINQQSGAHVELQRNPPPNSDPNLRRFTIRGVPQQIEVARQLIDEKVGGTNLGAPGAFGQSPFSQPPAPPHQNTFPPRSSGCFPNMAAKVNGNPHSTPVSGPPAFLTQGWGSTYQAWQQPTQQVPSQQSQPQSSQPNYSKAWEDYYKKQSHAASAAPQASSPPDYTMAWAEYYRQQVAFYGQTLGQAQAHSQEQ
Sequence of UniProt P00390 (P00390 whole entry, looked up): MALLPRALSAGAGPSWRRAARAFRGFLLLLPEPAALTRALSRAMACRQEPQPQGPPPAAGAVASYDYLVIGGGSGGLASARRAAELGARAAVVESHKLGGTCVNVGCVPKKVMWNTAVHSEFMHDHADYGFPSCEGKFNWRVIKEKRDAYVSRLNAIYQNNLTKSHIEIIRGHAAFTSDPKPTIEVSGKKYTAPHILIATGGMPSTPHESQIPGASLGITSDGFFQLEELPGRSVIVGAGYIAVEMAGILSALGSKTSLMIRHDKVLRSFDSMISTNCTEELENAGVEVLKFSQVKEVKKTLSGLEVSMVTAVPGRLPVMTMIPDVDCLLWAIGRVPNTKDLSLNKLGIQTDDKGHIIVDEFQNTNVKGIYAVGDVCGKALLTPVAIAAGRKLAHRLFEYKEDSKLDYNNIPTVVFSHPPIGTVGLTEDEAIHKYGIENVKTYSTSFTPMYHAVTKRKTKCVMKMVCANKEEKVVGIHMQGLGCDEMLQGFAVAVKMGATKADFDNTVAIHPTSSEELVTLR
Sequence of UniProt P55795 (P55795 whole entry, looked up): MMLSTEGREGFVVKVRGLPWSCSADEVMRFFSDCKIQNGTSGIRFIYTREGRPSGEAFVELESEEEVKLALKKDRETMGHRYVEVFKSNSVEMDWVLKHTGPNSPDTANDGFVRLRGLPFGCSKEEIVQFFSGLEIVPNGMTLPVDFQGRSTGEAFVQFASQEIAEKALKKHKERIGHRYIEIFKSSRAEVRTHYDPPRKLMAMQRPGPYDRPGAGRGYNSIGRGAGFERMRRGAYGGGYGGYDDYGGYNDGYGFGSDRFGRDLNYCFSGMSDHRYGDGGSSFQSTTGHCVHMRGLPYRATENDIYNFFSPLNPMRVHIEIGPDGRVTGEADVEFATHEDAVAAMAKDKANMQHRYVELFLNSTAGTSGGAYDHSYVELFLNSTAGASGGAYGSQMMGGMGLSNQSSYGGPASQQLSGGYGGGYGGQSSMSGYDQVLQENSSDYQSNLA
Sequence of UniProt P08236 (P08236 whole entry, looked up): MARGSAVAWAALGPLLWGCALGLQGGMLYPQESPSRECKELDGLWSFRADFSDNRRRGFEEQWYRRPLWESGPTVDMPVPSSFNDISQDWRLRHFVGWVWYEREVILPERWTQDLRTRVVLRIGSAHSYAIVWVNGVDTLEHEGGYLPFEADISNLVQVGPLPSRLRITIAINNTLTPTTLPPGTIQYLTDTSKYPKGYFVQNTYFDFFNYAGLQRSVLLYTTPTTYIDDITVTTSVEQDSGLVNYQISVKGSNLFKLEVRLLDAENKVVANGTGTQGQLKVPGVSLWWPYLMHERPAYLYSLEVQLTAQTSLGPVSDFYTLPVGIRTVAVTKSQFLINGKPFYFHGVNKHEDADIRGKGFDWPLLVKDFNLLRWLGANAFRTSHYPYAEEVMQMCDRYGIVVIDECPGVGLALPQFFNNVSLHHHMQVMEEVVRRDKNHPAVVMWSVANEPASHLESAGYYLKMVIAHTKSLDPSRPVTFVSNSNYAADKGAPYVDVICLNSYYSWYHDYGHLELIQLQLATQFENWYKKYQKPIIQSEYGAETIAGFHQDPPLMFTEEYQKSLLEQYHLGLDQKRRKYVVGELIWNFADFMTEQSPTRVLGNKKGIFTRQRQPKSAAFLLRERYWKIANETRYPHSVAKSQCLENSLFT
Sequence of UniProt Q10471 (Q10471 whole entry, looked up): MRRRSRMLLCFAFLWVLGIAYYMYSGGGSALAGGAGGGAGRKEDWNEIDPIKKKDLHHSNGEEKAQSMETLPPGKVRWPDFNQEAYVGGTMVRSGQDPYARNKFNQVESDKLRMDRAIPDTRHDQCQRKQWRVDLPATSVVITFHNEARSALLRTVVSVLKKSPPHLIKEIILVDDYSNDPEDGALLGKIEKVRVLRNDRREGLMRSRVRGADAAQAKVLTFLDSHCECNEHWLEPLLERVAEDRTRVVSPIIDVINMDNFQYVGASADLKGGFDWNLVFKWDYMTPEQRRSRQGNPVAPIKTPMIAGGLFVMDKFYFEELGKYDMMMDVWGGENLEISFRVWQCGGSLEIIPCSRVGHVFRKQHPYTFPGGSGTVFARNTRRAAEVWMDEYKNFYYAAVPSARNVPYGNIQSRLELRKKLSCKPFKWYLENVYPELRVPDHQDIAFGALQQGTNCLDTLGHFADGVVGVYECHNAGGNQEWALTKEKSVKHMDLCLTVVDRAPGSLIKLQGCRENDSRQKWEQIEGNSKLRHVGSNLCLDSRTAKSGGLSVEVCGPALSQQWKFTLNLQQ
Sequence of UniProt Q96HJ9 (Q96HJ9 whole entry, looked up): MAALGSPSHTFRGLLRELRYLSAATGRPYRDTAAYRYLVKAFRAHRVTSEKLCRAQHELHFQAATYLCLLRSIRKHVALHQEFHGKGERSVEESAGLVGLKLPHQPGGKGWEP
Sequence of UniProt P22830 (P22830 whole entry, looked up): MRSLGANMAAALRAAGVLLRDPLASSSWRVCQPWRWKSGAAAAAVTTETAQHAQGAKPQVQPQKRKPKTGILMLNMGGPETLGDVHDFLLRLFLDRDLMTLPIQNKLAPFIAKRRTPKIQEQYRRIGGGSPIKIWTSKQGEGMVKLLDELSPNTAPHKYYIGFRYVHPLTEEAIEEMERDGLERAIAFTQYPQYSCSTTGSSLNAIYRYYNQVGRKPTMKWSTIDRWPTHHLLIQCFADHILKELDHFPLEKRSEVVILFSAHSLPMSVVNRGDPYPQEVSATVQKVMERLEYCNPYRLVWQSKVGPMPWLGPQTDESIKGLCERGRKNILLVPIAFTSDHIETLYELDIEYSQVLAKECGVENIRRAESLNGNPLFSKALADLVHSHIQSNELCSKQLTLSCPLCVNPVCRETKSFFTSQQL

Target	log2 fold change (erlotinib)	log2 fold change [1]	log2 fold change [2]	log2 fold change [3]	log2 fold change [4]	log2 fold change [5]	log2 fold change [6]	log2 fold change [7]	log2 fold change [8]	log2 fold change [9]	log2 fold change (IRAK-1-4 Inhibitor I)	log2 fold change (ibrutinib)	log2 fold change [10]	log2 fold change (ralimetinib)	log2 fold change [11]	log2 fold change [12]	log2 fold change [13]	log2 fold change (pinometostat)	log2 fold change [14]	log2 fold change [15]
FECH isoform 2 (UniProt P22830)	0.191	-0.179	0.349	0.206	0.162	0.048	0.429	0.135	0.172	0.046	0.408	0.082	0.129	0.159	0.426	-0.691 (active)	-0.144	-0.098	-0.457	0.514
FBXO7 (UniProt Q9Y3I1)	0.039	0.033	0.014	-0.055	0.033	-0.038	0.001	-0.014	0.005	0	-0.008	0.036	-0.024	-0.005	-0.068	0.001	-0.013	0.042	-0.021	0.044
GUK1 isoform 2 (UniProt Q16774)	0.009	0.289	0.092	0	0.004	0	-0.02	0.021	-0.03	0.066	-0.076	-0.033	-0.162	0.038	-0.234	-0.033	0.167	-0.037	-0.074	0.092
GAPVD1 isoform 6 (UniProt Q14C86)	0.008	0.133	-0.036	-0.043	0.033	0.007	0.002	0.037	-0.012	-0.041	-0.044	-0.087	0.005	0.056	-0.111	-0.278 (active)	0.037	0.094	0.003	-0.003
FUCA1 (UniProt P04066)	0.01	0.024	0.049	-0.007	0.031	-0.004	-0.004	0.044	0.012	0.018	-0.003	0.018	-0.049	-0.067	0.056	-0.054	0.003	-0.03	-0.008	-0.199
GLA (UniProt P06280)	0.016	0.019	-0.018	-0.021	-0.018	-0.017	-0.034	-0.032	0.026	0.045	0.034	0.026	-0.031	-0.05	-0.052	-0.199	0.015	0.02	0.052	-0.051
GALNT2 (UniProt Q10471)	-0.052	0.043	0.021	0	0.009	0.022	0.028	0.046	0.009	0.042	0.009	-0.019	-0.006	0.014	0.027	-0.021	-0.02	-0.02	-0.028	0.007
GLS (UniProt O94925)	0.003	0.105	0.174	-0.107	-0.043	0.14	0.034	-0.023	-0.091	-0.03	0.051	-0.096	0.002	-0.071	-0.14	0.004	0.032	-0.037	0.008	0.002
GUSB (UniProt P08236)	0.09	-0.099	-0.063	0.165	-0.095	0.032	0.009	0.052	0.033	-0.002	0.037	-0.016	-0.075	-0.013	0.011	0.025	-0.005	-0.032	0.174	-0.077
FUBP3 (UniProt Q96I24)	-0.059	0.007	0.084	0.019	-0.014	0.069	-0.017	0.002	0.009	0.036	-0.002	-0.002	-0.054	0.023	-0.083	0.15	0.036	-0.017	-0.022	0.387 (active)
IFT74 (UniProt Q96LB3)	0.248	-0.95 (active)	0.125	-0.352	0.087	-0.033	0.211	-0.038	-0.076	0.337	0.067	0.146	0.02	0.27	-0.095	0.191	0.076	-0.024	-0.085	0.071
HDAC6 (UniProt Q9UBN7)	0.43 (active)	0.033	-0.007	-0.007	0.041	-0.164	0.033	0.07	-0.043	0.115	-0.086	0.314	-0.03	0.034	-0.023	0.069	-0.025	0.009	-0.046	0.021
HNRNPH2 (UniProt P55795)	0.019	0.17	0.037	-0.028	0.112	-0.031	-0.047	-0.016	-0.068	0.024	-0.081	-0.024	-0.134	0.137	-0.067	-0.345 (active)	0.124	0	0.193	-0.104
GSR (UniProt P00390)	-0.099	0.021	0.071	0.067	0.023	0.007	-0.026	-0.017	0.011	0.054	0.037	-0.005	-0.011	-0.021	-0.015	0.082	0.023	-0.05	-0.005	-0.003
FUCA2 (UniProt Q9BTY2)	-0.001	-0.03	-0.026	0.013	0.015	0.038	0.033	0.029	0.056	0.017	-0.078	0.043	-0.056	0.019	0.026	-0.09	-0.004	0.036	-0.036	-0.12
FMC1 (UniProt Q96HJ9)	0	0.072	0.083	0.004	0.108	-0.063	0.319 (active)	0.001	-0.026	-0.042	-0.06	0.008	0.066	-0.098	-0.006	0.01	0.125	0.047	-0.041	0.02
